# Assay results as given in paper PMC7862700, “An all-to-all approach to the identification of sequence-specific readers for epigenetic DNA modifications on cytosine”.
# What was measured:
# Test in all cases: DAPPL (digital affinity profiling via proximity ligation, sequencing); 10 mM Tris-HCl pH 7.5, 50 mM NaCl, 1 mM DTT, 4% glycerol, room temperature, 30 min; GST-TFs on glutathione beads, 16-mer random dsDNA library, 0.1% formaldehyde crosslink after washing; high values mean tight binding
# Settings in all cases: protein: recombinant; tags: N-terminal GST; dsDNA, one strand shown
# ERF = target: T1, ERF (Homo sapiens, UniProt P50548 1-548)
# T1 sequence: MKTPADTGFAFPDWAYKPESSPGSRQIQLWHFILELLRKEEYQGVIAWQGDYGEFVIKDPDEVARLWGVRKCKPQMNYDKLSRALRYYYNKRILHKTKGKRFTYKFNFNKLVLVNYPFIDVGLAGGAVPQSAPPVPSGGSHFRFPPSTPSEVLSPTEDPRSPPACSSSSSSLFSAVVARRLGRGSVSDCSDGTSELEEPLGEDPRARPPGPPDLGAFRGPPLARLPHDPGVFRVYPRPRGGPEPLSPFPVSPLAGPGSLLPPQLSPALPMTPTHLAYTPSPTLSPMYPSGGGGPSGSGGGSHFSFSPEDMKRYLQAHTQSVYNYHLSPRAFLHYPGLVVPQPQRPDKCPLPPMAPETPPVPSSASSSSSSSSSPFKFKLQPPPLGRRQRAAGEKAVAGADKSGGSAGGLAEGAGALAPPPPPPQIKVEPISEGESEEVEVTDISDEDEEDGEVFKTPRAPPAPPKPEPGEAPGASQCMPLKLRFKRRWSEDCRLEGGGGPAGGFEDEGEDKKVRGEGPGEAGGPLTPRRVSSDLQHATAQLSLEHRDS
# Outline: (§1)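 Sequencing on an Illumina NextSeq500 followed washing, crosslinking with 0.1% formaldehyde, proximity ligation (BsaI/T4 ligase, 1 h, 37 °C) and PCR amplification of pools that had been incubated for 30 min at room temperature with 200 nmole of a random double-stranded 16-mer DNA library in Tris/NaCl/DTT/glycerol buffer. Each pool held DNA-barcoded human transcription factors, expressed in yeast as GST fusions and captured on glutathione beads, plus a tag-only sample. Binding signal is a hexamer's read frequency for a factor divided by its frequency in the tag-only sample.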
# ETV3L = target: T2, ETV3L (Homo sapiens, UniProt Q6ZN32 1-361)
# T2 sequence: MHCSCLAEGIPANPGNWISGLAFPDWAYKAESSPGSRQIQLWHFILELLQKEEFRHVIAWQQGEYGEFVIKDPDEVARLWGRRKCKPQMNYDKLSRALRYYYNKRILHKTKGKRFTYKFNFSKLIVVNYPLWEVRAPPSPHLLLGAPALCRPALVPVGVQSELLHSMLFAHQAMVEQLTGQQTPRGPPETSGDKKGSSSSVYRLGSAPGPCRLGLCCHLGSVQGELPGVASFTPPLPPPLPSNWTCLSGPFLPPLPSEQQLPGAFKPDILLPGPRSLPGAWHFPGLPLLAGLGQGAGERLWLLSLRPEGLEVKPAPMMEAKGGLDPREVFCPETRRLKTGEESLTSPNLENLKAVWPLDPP
# Outline: as §1
# ETS2 = target: T3, ETS2 (Homo sapiens, UniProt P15036 1-469)
# T3 sequence: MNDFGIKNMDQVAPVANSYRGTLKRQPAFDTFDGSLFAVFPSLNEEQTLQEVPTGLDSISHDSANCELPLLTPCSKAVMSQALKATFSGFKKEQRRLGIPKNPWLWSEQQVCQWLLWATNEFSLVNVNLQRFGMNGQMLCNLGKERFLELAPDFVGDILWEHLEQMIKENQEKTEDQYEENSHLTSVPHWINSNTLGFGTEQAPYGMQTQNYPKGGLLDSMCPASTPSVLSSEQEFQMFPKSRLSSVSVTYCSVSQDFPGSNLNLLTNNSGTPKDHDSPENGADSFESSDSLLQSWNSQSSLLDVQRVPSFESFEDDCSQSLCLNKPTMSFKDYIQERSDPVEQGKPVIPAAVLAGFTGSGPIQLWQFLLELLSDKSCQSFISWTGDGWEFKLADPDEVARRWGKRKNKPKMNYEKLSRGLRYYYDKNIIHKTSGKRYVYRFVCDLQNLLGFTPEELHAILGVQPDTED
# Outline: as §1
# SPDEF = target: T4, SPDEF (Homo sapiens, UniProt O95238 1-335)
# T4 sequence: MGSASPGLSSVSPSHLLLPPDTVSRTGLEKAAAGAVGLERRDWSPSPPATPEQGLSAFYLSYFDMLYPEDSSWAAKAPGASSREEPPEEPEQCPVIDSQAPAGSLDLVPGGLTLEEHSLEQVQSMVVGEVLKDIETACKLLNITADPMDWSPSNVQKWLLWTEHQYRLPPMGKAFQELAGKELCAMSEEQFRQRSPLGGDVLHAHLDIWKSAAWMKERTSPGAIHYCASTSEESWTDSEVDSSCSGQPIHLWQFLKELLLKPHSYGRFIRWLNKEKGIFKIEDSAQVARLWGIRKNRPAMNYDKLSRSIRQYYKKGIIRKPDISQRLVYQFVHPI
# Outline: as §1
# ETV7 = target: T5, ETV7 (Homo sapiens, UniProt Q9Y603 1-341)
# T5 sequence: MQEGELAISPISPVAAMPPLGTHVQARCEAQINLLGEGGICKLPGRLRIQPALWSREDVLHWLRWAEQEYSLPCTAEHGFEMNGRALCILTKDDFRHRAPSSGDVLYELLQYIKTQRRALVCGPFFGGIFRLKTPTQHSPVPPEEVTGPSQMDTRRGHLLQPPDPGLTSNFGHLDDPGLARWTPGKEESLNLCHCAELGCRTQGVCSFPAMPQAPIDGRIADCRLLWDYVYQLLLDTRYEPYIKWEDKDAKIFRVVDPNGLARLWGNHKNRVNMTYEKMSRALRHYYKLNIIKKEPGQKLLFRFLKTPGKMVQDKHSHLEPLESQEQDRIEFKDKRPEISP
# Outline: as §1
# ELF5 = target: T6, ELF5 (Homo sapiens, UniProt Q9UKW6-2 1-255)
# T6 sequence: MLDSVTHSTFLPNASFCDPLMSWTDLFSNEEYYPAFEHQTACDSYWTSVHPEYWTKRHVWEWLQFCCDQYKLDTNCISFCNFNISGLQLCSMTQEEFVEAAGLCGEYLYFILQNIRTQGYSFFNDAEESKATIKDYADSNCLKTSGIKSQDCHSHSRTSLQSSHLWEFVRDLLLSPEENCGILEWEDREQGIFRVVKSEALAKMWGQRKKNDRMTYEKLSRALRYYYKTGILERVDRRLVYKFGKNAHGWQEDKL
# Outline: as §1
# ETV3 = target: T7, ETV3 (Homo sapiens, UniProt P41162-2 1-143)
# T7 sequence: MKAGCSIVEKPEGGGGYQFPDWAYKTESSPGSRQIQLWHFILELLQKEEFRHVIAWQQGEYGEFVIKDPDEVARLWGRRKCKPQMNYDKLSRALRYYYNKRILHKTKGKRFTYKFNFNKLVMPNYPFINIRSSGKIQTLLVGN
# Outline: as §1
# ETV6 = ETV6 (Homo sapiens, UniProt P41212 1-452)
# Chain of ETV6 (P41212 whole entry): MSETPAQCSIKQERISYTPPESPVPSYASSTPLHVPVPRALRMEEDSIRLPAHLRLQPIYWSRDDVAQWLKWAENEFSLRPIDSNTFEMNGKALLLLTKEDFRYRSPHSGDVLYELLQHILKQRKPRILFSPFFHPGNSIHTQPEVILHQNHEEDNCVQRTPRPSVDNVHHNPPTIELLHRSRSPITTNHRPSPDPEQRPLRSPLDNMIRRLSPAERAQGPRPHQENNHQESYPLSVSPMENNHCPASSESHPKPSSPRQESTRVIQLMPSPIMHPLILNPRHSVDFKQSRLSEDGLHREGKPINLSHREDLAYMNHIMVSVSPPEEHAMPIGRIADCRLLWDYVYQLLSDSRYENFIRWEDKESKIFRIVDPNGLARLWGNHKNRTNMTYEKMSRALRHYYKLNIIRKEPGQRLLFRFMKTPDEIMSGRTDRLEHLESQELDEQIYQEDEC
# Outline: as §1
Sequence,binding signal (ERF),binding signal (ETV3L),binding signal (ETS2),binding signal (SPDEF),binding signal (ETV7),binding signal (ELF5),binding signal (ETV3),binding signal (ETV6)
CTCTGC,"1.56 fold enrichment (6-mer frequency, TF over GST control)","1.52 fold enrichment (6-mer frequency, TF over GST control)","1.54 fold enrichment (6-mer frequency, TF over GST control)","1.4 fold enrichment (6-mer frequency, TF over GST control)","1.27 fold enrichment (6-mer frequency, TF over GST control)","1.34 fold enrichment (6-mer frequency, TF over GST control)","1.5 fold enrichment (6-mer frequency, TF over GST control)","1.27 fold enrichment (6-mer frequency, TF over GST control)"
AAACGC,"1.24 fold enrichment (6-mer frequency, TF over GST control)","1.18 fold enrichment (6-mer frequency, TF over GST control)","1.22 fold enrichment (6-mer frequency, TF over GST control)","1.24 fold enrichment (6-mer frequency, TF over GST control)","1.17 fold enrichment (6-mer frequency, TF over GST control)","1.33 fold enrichment (6-mer frequency, TF over GST control)","1.3 fold enrichment (6-mer frequency, TF over GST control)","1.35 fold enrichment (6-mer frequency, TF over GST control)"
CGCTTC,"2.11 fold enrichment (6-mer frequency, TF over GST control)","2.03 fold enrichment (6-mer frequency, TF over GST control)","2.07 fold enrichment (6-mer frequency, TF over GST control)","2 fold enrichment (6-mer frequency, TF over GST control)","1.9 fold enrichment (6-mer frequency, TF over GST control)","2.14 fold enrichment (6-mer frequency, TF over GST control)","2.09 fold enrichment (6-mer frequency, TF over GST control)","2.35 fold enrichment (6-mer frequency, TF over GST control)"
AACGCT,"1.26 fold enrichment (6-mer frequency, TF over GST control)","1.15 fold enrichment (6-mer frequency, TF over GST control)","1.13 fold enrichment (6-mer frequency, TF over GST control)","1.2 fold enrichment (6-mer frequency, TF over GST control)","1.24 fold enrichment (6-mer frequency, TF over GST control)","1.19 fold enrichment (6-mer frequency, TF over GST control)","1.24 fold enrichment (6-mer frequency, TF over GST control)","1.27 fold enrichment (6-mer frequency, TF over GST control)"
ATGCAT,"1.21 fold enrichment (6-mer frequency, TF over GST control)","1.26 fold enrichment (6-mer frequency, TF over GST control)","1.21 fold enrichment (6-mer frequency, TF over GST control)","1.32 fold enrichment (6-mer frequency, TF over GST control)","1.21 fold enrichment (6-mer frequency, TF over GST control)","1.15 fold enrichment (6-mer frequency, TF over GST control)","1.26 fold enrichment (6-mer frequency, TF over GST control)","1.2 fold enrichment (6-mer frequency, TF over GST control)"
TCGTCT,"1.4 fold enrichment (6-mer frequency, TF over GST control)","1.43 fold enrichment (6-mer frequency, TF over GST control)","1.46 fold enrichment (6-mer frequency, TF over GST control)","1.37 fold enrichment (6-mer frequency, TF over GST control)","1.21 fold enrichment (6-mer frequency, TF over GST control)","1.32 fold enrichment (6-mer frequency, TF over GST control)","1.23 fold enrichment (6-mer frequency, TF over GST control)","1.34 fold enrichment (6-mer frequency, TF over GST control)"
